# Measurements as given in article PMC7862700, “An all-to-all approach to the identification of sequence-specific readers for epigenetic DNA modifications on cytosine”.
# What was measured:
# Experiment in all cases: DAPPL (digital affinity profiling via proximity ligation, sequencing); 10 mM Tris-HCl pH 7.5, 50 mM NaCl, 1 mM DTT, 4% glycerol, room temperature, 30 min; GST-TFs on glutathione beads, 16-mer random dsDNA library, 0.1% formaldehyde crosslink after washing; high values mean tight binding
# FEV = molecular target: T1, FEV (Homo sapiens, UniProt Q99581 1-238); conditions: protein: recombinant; tags: N-terminal GST; dsDNA, one strand shown
# T1 sequence: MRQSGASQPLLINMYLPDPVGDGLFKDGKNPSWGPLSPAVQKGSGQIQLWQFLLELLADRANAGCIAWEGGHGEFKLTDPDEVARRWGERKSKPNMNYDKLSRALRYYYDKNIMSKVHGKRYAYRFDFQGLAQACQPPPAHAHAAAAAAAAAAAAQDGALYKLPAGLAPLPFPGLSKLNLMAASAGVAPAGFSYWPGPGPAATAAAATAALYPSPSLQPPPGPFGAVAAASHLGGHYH
# Method in brief: (§1)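 Binding signal is each hexamer's read frequency for a factor divided by its frequency in the tag-only sample. The factors were GST-fused human transcription factors from yeast, captured on glutathione beads, DNA-barcoded and pooled with that sample. Pools were incubated with 200 nmole of a random double-stranded 16-mer DNA library in Tris/NaCl/DTT/glycerol buffer at room temperature for 30 min, then washed, crosslinked with 0.1% formaldehyde, proximity-ligated with BsaI/T4 ligase (1 h, 37 °C), PCR-amplified and sequenced on an Illumina NextSeq500.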
# ETV5 = ETV5 (Homo sapiens, UniProt P41161 1-510); conditions: protein: recombinant; tags: N-terminal GST; dsDNA, one strand shown
# Chain of ETV5 (P41161 whole entry): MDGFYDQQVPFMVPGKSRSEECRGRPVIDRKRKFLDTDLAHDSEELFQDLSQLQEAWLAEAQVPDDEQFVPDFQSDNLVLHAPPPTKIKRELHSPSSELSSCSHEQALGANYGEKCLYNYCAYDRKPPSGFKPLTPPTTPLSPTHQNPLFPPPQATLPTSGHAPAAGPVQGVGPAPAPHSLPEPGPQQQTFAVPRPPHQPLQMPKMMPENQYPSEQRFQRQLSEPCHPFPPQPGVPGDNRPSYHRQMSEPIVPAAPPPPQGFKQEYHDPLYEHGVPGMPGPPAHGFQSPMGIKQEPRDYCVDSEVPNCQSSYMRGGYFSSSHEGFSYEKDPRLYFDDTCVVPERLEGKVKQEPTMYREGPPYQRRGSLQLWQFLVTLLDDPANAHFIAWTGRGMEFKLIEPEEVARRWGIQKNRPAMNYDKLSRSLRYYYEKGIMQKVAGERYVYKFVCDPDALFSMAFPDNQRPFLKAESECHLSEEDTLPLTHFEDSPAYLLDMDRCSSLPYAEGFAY
# Method in brief: as §1
# HSF1 = HSF1 (Homo sapiens, UniProt Q00613 1-529); conditions: protein: recombinant; tags: N-terminal GST; chain copies: 3; dsDNA, one strand shown
# Chain of HSF1 (Q00613 whole entry): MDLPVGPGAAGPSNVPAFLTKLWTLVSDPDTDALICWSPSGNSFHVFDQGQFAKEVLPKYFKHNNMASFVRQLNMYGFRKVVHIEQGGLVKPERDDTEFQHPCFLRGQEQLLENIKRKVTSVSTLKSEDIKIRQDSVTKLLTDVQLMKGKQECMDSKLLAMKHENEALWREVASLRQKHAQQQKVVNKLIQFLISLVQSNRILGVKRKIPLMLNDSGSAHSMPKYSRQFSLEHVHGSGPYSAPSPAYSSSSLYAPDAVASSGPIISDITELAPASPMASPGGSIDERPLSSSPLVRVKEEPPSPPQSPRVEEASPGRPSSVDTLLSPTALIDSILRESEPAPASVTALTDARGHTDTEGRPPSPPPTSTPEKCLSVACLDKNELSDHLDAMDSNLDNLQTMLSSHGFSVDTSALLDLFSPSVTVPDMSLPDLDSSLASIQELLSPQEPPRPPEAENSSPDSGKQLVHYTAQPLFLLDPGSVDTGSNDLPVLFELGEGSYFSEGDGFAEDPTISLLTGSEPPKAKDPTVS
# Method in brief: as §1
# SPIC = molecular target: T2, SPIC (Homo sapiens, UniProt Q8N5J4 1-248); conditions: protein: recombinant; tags: N-terminal GST; dsDNA, one strand shown
# T2 sequence: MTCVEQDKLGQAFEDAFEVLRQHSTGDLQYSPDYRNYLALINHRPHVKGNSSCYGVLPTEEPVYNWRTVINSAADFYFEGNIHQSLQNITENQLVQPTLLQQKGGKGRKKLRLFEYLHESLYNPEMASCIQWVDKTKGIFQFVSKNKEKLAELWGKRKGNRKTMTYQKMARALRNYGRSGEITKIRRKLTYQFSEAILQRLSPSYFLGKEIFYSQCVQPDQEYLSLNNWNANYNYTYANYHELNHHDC
# Method in brief: as §1
# ELF4 = ELF4 (Homo sapiens, UniProt Q99607 1-663); conditions: protein: recombinant; tags: N-terminal GST; dsDNA, one strand shown
# Chain of ELF4 (Q99607 whole entry): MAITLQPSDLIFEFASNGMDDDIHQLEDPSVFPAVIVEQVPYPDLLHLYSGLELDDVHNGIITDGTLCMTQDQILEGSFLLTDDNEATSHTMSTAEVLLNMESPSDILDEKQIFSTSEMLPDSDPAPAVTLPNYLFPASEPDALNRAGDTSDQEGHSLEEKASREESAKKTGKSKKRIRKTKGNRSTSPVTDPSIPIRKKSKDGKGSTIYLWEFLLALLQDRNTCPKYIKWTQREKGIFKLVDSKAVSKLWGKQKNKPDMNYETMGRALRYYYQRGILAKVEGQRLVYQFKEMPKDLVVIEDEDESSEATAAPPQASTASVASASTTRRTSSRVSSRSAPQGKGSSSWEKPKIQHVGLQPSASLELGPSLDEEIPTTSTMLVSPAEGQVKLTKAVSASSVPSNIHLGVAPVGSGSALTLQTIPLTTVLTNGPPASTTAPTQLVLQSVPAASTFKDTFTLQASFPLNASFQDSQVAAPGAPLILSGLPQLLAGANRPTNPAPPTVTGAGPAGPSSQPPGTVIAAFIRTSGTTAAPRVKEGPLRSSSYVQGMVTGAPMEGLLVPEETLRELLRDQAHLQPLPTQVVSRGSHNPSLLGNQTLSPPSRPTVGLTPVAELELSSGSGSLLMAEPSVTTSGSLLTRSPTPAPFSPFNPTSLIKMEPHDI
# Method in brief: as §1
# ELK4 = molecular target: T3, ELK4 (Homo sapiens, UniProt P28324-2 1-405); conditions: protein: recombinant; tags: N-terminal GST; dsDNA, one strand shown
# T3 sequence: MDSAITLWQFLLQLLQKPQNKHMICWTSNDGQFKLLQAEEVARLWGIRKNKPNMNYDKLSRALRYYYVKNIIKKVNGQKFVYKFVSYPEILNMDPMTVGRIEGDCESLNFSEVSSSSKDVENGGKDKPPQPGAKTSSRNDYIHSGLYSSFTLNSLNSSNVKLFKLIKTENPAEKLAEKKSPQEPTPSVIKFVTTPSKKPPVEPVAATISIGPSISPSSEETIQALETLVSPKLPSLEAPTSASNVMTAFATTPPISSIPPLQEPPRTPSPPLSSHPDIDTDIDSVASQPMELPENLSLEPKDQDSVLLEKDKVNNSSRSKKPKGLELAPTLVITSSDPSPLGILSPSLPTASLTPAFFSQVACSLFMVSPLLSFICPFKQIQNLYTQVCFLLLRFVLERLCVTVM
# Method in brief: as §1
# ETV2 = molecular target: T4, ETV2 (Homo sapiens, UniProt O00321 1-342); conditions: protein: recombinant; tags: N-terminal GST; dsDNA, one strand shown
# T4 sequence: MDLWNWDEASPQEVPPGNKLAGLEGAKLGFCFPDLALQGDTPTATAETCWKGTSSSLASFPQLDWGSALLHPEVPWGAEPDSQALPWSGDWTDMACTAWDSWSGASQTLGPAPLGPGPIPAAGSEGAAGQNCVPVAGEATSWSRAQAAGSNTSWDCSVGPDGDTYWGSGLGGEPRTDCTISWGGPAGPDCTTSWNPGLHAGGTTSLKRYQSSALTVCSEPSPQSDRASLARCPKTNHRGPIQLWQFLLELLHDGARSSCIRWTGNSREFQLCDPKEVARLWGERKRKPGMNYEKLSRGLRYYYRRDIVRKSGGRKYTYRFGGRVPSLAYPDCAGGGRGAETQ
# Method in brief: as §1
# ELF3 = molecular target: T5, ELF3 (Homo sapiens, UniProt P78545 1-371); conditions: protein: recombinant; tags: N-terminal GST; dsDNA, one strand shown
# T5 sequence: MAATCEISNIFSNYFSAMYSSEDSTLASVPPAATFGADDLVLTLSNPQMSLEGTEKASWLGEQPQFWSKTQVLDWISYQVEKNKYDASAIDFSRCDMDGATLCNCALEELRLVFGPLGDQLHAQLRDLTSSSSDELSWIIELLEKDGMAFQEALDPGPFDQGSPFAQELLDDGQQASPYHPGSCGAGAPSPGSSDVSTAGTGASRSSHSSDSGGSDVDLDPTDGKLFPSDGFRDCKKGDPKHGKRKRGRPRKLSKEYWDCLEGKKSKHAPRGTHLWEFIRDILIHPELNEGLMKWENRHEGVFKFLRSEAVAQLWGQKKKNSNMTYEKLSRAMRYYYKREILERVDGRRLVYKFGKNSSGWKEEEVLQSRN
# Method in brief: as §1
# CRX = CRX (Homo sapiens, UniProt O43186 1-299); conditions: protein: recombinant; tags: N-terminal GST; dsDNA, one strand shown
# Chain of CRX (O43186 whole entry): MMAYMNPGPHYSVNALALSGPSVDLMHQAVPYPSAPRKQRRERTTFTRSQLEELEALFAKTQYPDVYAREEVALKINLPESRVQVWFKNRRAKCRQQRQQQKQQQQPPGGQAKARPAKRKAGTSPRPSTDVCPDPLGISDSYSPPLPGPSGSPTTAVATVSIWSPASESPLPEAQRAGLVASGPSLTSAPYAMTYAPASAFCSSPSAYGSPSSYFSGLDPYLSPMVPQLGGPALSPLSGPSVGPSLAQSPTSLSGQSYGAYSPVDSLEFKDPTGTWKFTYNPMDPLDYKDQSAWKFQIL
# Method in brief: as §1
# ETV1 = ETV1 (Homo sapiens, UniProt P50549 1-477); conditions: protein: recombinant; tags: N-terminal GST; dsDNA, one strand shown
# Chain of ETV1 (P50549 whole entry): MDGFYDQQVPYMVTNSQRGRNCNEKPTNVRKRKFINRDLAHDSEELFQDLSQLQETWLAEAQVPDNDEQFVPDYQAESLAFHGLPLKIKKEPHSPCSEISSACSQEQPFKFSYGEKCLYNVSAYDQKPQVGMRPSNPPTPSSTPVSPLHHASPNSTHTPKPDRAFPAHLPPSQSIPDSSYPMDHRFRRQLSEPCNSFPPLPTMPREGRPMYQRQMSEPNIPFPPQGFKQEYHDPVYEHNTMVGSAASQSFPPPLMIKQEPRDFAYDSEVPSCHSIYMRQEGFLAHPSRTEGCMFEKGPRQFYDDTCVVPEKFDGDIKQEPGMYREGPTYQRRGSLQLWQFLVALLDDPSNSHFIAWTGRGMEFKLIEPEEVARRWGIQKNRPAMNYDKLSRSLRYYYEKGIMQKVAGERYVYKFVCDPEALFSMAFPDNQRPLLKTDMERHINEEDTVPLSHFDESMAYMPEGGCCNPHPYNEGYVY
# Method in brief: as §1
# ERF = molecular target: T6, ERF (Homo sapiens, UniProt P50548 1-548); conditions: protein: recombinant; tags: N-terminal GST; dsDNA, one strand shown
# T6 sequence: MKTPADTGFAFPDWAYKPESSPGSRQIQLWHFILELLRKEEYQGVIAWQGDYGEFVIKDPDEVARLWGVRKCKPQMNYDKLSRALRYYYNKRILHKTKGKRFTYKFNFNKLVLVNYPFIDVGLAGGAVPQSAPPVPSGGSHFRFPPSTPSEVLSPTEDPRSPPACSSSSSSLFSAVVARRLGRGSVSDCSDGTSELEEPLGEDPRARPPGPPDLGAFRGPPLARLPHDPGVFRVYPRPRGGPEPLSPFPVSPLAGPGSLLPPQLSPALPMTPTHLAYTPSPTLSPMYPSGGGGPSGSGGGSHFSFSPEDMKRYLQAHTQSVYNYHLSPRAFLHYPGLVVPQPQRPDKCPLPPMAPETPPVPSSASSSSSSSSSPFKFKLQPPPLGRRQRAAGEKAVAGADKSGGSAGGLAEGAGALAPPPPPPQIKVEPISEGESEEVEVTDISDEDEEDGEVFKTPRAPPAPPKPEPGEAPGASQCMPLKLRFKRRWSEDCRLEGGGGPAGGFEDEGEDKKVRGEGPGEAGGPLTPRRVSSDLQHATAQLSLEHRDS
# Method in brief: as §1
# ETV3L = molecular target: T7, ETV3L (Homo sapiens, UniProt Q6ZN32 1-361); conditions: protein: recombinant; tags: N-terminal GST; dsDNA, one strand shown
# T7 sequence: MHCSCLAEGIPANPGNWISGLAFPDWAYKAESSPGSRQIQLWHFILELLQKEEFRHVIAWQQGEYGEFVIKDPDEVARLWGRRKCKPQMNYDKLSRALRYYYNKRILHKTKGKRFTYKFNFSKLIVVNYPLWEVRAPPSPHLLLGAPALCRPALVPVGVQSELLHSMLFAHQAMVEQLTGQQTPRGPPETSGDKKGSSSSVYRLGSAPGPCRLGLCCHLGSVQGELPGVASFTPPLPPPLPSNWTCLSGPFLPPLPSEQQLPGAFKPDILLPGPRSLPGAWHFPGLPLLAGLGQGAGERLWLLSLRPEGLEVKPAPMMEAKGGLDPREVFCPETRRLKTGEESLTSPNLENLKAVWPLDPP
# Method in brief: as §1
# ETS2 = molecular target: T8, ETS2 (Homo sapiens, UniProt P15036 1-469); conditions: protein: recombinant; tags: N-terminal GST; dsDNA, one strand shown
# T8 sequence: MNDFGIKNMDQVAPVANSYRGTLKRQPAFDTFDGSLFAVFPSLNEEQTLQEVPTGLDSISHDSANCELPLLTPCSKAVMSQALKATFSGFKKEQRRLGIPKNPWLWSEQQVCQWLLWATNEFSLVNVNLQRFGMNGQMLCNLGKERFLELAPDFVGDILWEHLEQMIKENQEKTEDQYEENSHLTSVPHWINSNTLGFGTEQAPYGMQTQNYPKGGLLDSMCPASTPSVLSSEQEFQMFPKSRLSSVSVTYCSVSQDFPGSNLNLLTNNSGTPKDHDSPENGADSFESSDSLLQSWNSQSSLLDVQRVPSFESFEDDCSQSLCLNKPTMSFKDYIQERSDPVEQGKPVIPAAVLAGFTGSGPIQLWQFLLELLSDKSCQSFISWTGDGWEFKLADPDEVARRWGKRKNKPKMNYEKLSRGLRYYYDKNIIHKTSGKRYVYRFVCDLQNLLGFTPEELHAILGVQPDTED
# Method in brief: as §1
# SPDEF = molecular target: T9, SPDEF (Homo sapiens, UniProt O95238 1-335); conditions: protein: recombinant; tags: N-terminal GST; dsDNA, one strand shown
# T9 sequence: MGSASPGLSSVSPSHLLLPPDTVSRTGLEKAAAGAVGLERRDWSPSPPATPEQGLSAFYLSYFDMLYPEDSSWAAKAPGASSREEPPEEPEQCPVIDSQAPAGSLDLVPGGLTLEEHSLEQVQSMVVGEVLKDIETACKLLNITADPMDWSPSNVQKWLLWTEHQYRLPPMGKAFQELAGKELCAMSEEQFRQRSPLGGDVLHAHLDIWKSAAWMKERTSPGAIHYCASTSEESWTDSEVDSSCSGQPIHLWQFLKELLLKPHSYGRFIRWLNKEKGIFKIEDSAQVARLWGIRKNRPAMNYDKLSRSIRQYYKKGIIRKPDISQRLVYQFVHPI
# Method in brief: as §1
# ETV7 = molecular target: T10, ETV7 (Homo sapiens, UniProt Q9Y603 1-341); conditions: protein: recombinant; tags: N-terminal GST; dsDNA, one strand shown
# T10 sequence: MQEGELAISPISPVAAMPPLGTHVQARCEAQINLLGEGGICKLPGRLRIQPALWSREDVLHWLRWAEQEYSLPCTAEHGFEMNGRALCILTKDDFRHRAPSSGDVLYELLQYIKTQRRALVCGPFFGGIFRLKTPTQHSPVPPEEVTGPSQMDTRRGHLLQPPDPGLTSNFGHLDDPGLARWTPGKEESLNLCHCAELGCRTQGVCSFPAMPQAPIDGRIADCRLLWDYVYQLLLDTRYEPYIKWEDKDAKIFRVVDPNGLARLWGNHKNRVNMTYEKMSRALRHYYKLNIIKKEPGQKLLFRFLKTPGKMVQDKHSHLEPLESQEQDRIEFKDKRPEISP
# Method in brief: as §1
# ELF5 = molecular target: T11, ELF5 (Homo sapiens, UniProt Q9UKW6-2 1-255); conditions: protein: recombinant; tags: N-terminal GST; dsDNA, one strand shown
# T11 sequence: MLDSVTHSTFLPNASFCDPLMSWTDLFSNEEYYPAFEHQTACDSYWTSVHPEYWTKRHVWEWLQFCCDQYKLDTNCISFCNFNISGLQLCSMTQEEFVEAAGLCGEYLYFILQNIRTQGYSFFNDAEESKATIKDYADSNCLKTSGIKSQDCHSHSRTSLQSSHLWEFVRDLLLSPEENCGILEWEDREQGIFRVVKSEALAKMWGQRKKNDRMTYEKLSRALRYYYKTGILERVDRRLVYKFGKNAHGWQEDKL
# Method in brief: as §1
# ETV3 = molecular target: T12, ETV3 (Homo sapiens, UniProt P41162-2 1-143); conditions: protein: recombinant; tags: N-terminal GST; dsDNA, one strand shown
# T12 sequence: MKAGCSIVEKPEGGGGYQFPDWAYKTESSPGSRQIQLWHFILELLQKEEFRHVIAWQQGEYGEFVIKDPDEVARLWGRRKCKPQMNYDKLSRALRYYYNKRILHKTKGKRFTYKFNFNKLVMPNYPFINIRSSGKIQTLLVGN
# Method in brief: as §1
# ETV6 = ETV6 (Homo sapiens, UniProt P41212 1-452); conditions: protein: recombinant; tags: N-terminal GST; dsDNA, one strand shown
# Chain of ETV6 (P41212 whole entry): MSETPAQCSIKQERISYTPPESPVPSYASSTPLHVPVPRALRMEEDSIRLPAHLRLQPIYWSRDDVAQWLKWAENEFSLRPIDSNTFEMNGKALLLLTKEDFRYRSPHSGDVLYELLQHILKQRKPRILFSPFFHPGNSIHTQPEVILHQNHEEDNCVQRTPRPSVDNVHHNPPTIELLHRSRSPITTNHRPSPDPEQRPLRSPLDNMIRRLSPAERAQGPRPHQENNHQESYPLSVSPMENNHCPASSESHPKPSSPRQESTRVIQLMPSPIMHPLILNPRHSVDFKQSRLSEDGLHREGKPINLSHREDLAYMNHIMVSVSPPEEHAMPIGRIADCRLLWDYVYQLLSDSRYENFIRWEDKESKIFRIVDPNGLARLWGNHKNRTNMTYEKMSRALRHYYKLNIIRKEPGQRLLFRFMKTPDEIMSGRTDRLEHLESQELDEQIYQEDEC
# Method in brief: as §1
sequence,measurement,setting,value
ACGATA,binding signal,FEV,"1.12 fold enrichment (6-mer frequency, TF over GST control)"
same,binding signal,ETV5,"1.16 fold enrichment (6-mer frequency, TF over GST control)"
same,binding signal,HSF1,"1.17 fold enrichment (6-mer frequency, TF over GST control)"
same,binding signal,SPIC,"1.38 fold enrichment (6-mer frequency, TF over GST control)"
same,binding signal,ELF4,"1.22 fold enrichment (6-mer frequency, TF over GST control)"
same,binding signal,ELK4,"1.18 fold enrichment (6-mer frequency, TF over GST control)"
same,binding signal,ETV2,"1.22 fold enrichment (6-mer frequency, TF over GST control)"
same,binding signal,ELF3,"1.04 fold enrichment (6-mer frequency, TF over GST control)"
same,binding signal,CRX,"1.26 fold enrichment (6-mer frequency, TF over GST control)"
same,binding signal,ETV1,"1.15 fold enrichment (6-mer frequency, TF over GST control)"
same,binding signal,ERF,"1.2 fold enrichment (6-mer frequency, TF over GST control)"
same,binding signal,ETV3L,"1.18 fold enrichment (6-mer frequency, TF over GST control)"
same,binding signal,ETS2,"1.25 fold enrichment (6-mer frequency, TF over GST control)"
same,binding signal,SPDEF,"1.13 fold enrichment (6-mer frequency, TF over GST control)"
same,binding signal,ETV7,"1.22 fold enrichment (6-mer frequency, TF over GST control)"
same,binding signal,ELF5,"1.09 fold enrichment (6-mer frequency, TF over GST control)"
same,binding signal,ETV3,"1.13 fold enrichment (6-mer frequency, TF over GST control)"
same,binding signal,ETV6,"1.18 fold enrichment (6-mer frequency, TF over GST control)"
